Data on 21 compounds can be found in PubChem BioAssay (Tox21).

A short description of assay [1]: qHTS assay to identify small molecule agonists of the hypoxia (HIF-1) signaling pathway - cell viability counter screen (AID 1224844; calls by dose curve; also: nearly all actives have a fitted effect of over 50% in size; also: potency is read from the fitted curve at half-maximal effect). In outline: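 Viability counter screen: HRE-bla ME-180 cells plated 5 hrs before compound addition, treated 17 hrs at 37C and 5% CO2, then CellTiter-Glo added after the FRET reporter read; luminescence after 30 min.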
(In general: Quantitative high-throughput screening tests each substance at several concentrations.)

Assay [2] in a line: qHTS assay to identify small molecule agonists of H2AX (AID 1224845; active = well fitted activation curve with a large enough effect in the signal ratio in the repeat runs, not every such curve was filed as active; the % refers to the signal ratio; also: potency is read from the fitted curve at half-maximal effect). The method, boiled down:
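Wild-type CHO-K1 cells plated overnight, then exposed 3 hr at 37C to compounds at 15 concentrations (0.76% DMSO). Lysed, then HTRF anti-pH2AX(S139)-cryptate/anti-H2AX-d2 detection after 24 hr at room temperature; emissions 665 and 620 nm.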

Assay [3] is described as follows: qHTS assay to identify small molecule agonists of H2AX - cell viability counter screen (AID 1224847; calls by dose curve; also: nearly all actives have a fitted effect of over 30% in size; also: potency is read from the fitted curve at half-maximal effect). In outline: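 Compounds tested at 15 concentrations were incubated 3 hr at 37C with wild-type CHO-K1 cells; cellular ATP-based luminescence (CellTiter-Glo) indicated viability.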
Assay [4] in a line: qHTS assay to identify small molecule antagonists of the estrogen related receptor (ERR) signaling pathway from Tox21 library (AID 1224848). Also: nearly all actives have a fitted effect of over 50% in size. Also: potency is read from the fitted curve at half-maximal effect. In outline: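 Tox21 10K compounds in DMSO tested for ERR pathway antagonism in NTP's ERR cell line; 18 h, 37 C exposure; ONE-Glo luminescence.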
Assay [5] in a line: qHTS RealTime-Glo MT Cell Viability Assay in HepG2 cells - 24 hour (AID 1224867). Also: nearly all actives have a fitted effect of over 50% in size. Also: potency is read from the fitted curve at half-maximal effect. The method, boiled down:
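Cell number in HepG2 cultures estimated from NanoLuc luminescence generated by metabolic reduction of a prosubstrate by living cells. The homogeneous, nonlytic format allowed repeated reads at 0, 8, 16, 24, 32 and 40 h of compound exposure.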

The nature of assay [6]: A CellTox Green Cytotoxicity Assay to monitor cytotoxicity in HEK293 cells - 0 hour (AID 1224869). Also: nearly all actives have a fitted effect of over 50% in size. In outline:
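Dead-cell fluorescence measured kinetically: asymmetric cyanine dye, HEK293, 600 cells/well, 5 h settle, 23 nL cpd/DMSO, 37 C, reads 0–40 h every 8 h.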

Assay [7] is described as follows: qHTS RealTime-Glo MT Cell Viability Assay in HepG2 cells - 40 hour (AID 1224870). Also: nearly all actives have a fitted effect of over 50% in size. Also: potency is read from the fitted curve at half-maximal effect. In outline:
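HepG2 cells mixed with RealTime-Glo MT reagents (NanoLuc plus cell-permeant prosubstrate) were seeded at 600 cells/well, incubated 5 h at 37 C/5% CO2, then pinned with compounds in DMSO; nonlytic luminescence tracked viability during 40 h treatment.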

Assay [8] can be described thus: qHTS RealTime-Glo MT Cell Viability Assay in HEK293 cells - 32 hour (AID 1224868). Also: nearly all actives have a fitted effect of over 50% in size. Also: potency is read from the fitted curve at half-maximal effect. In outline:
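Homogeneous bioluminescent viability format in HEK293 cells (600 cells/well). Following 5 h at 37 C/5% CO2, 23 nL compound was pintooled; the signal was measured repeatedly during 40 h incubation.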

Assay [9] in a line: qHTS assay to identify small molecule agonists of the estrogen related receptor (ERR) signaling pathway from Tox21 library (AID 1224849; calls by dose curve; also: nearly all actives have a fitted effect of over 15% in size). To be noted: ERR reporter cell line, ONE-Glo luciferase, 18 h; at 92.4 µM (top of the series) unless noted. In outline:
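Quantitative HTS in agonist format: NTP ERR cell line, compounds transferred in DMSO after 6 h plating, 18 h incubation at 37 C, ONE-Glo luminescence endpoint.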

Molecules are shown by their SMILES. Values joined by “and” are separate entries in the source; they are usually repeats but may differ in a detail not shown here. Equal entries are not always repeated. A number with no mark means an inactive call. Records with an inconclusive call do not appear. Active and inactive are the calls of the source. Unless noted, calls follow the shape of the dose curve; as a rule, active = well fitted curve in the direction sought with a large enough effect in the repeat runs; inconclusive = weak or mixed curves; inactive = no such curve, though single readings can be large; an effect the other way counts as inactive or inconclusive.
% is scaled to controls: 0 for no effect and ±100 for the full control effect.

For `O=C(NO)C1(NS(=O)(=O)c2ccc(Oc3ccc(F)cc3)cc2)CCOCC1`, the Potency entry in assay [1], in assay [2], in assay [3], in assay [5], in assay [6] and in assay [7] was “inactive” each time. Besides, the Potency in assay [4] is 27.3 µM (active).
With `CC(C)(C)c1ccc(C(=O)CCCN2CCC(OC(c3ccccc3)c3ccccc3)CC2)cc1`, the Potency in assay [1] was 19 µM (active); in assay [3], 55.2 µM (active); in [8] it was 9.52 µM (active); in assay [7], 19 µM (active). Also, the Potency result in [2] is “inactive”.
For the compound `CCCCCCCCNC(C)C(O)c1ccc(SC(C)C)cc1` (stereo not given), the Potency in assay [1] is 19 µM (active); in [4], 23.7 µM (active); in assay [5], 13.4 µM (active); in [8], 9.52 µM (active); in assay [7], 13.4 µM (active). Further, the Potency result in assay [2] and in assay [6] was “inactive” each time. In assay [9], the activity change, positive = activation was -63% [at 42.5 µM].
Turning to `O=c1[nH]sc2ccccc12`, the Potency in assay [1] is 21.9 µM (active); in [3], 101 µM (active); in assay [4], 43.3 µM (active); in assay [5] it was 21.9 µM (active); in [8], 30.9 µM (active); in assay [7], 21.9 µM (active). Besides, the Potency entry in assay [2] and in [6] was “inactive” each time. Also, the activity change, positive = activation in [9] was -73.9%.
As for `CC(C)(C)CC(C)(C)c1ccc(OCCOCC[N+](C)(C)Cc2ccccc2)cc1`, the Potency in assay [1] was 19.5 µM (active) and 9.52 µM (active); in assay [4] it was 6.85 µM (active) and 5.96 µM (active); in assay [5] it was 48.9 µM (active) and 9.52 µM (active); in assay [8] it was 12.3 µM (active) and 9.52 µM (active); in assay [7] it was 24.5 µM (active) and 9.52 µM (active). The Potency entry in assay [2] and in [6] was “inactive” in each case.
Take `Cc1onc(-c2ccccc2Cl)c1C(=O)N[C@@H]1C(=O)N2[C@@H]1SC(C)(C)[C@@H]2C(=O)O`: the Potency entry in assay [1], in assay [2], in [3], in [5], in assay [8] and in [6] was “inactive” throughout. Also, in assay [7], the Potency entry was “inactive”.
As to `Clc1ccc2n[nH]nc2c1`, the Potency entry in assay [1], in assay [2], in assay [3], in assay [5], in [8] and in assay [6] was “inactive” throughout. Further, the Potency result in assay [7] was “inactive”.
Regarding `COc1cc(-c2ccc(N=C=O)c(OC)c2)ccc1N=C=O`, the Potency entry in assay [1], in assay [2], in assay [3], in [4], in assay [5] and in [8] was “inactive” throughout. Further, the Potency result in [6] and in assay [7] was “inactive” throughout.
On to `CC(C)(C)NC(=O)[C@@H]1C[C@@H]2CCCC[C@@H]2CN1C[C@@H](O)[C@H](Cc1ccccc1)NC(=O)[C@H](CC(N)=O)NC(=O)c1ccc2ccccc2n1`, for which the Potency was 55.7 µM (active) in assay [1]; 51.2 µM (active) in assay [2]; 51.2 µM (active) in assay [3]; 19.6 µM (active) in assay [4]; 19.7 µM (active) in assay [8]. In [9], the activity change, positive = activation was -72.5%. In assay [6], the Potency entry is “inactive”.
`Cc1ccc2oc(CN(Cc3ccccc3)C(=O)Nc3c(F)cc(F)cc3F)c(-c3ccc(Cl)cc3)c2c1`: the Potency result in [1], in assay [2], in assay [8] and in [6] was “inactive” each time. In addition, the Potency in [4] is 23.6 µM (active). The activity change, positive = activation in [9] was -42.4%.
In the case of `CCCCCCCC/C=C/CCCCCCCC1=NCCN1CCO`, the Potency in [1] is 54.9 µM (active); in assay [4] it was 54.5 µM (active); in assay [5], 17.4 µM (active); in assay [8], 19.5 µM (active); in [7], 17.4 µM (active). In addition, the Potency result in [2] and in assay [6] was “inactive” throughout. The activity change, positive = activation in [9] was -79.9%.
On to `C[n+]1ccn(Cc2ccccc2)c1`, for which the Potency result in assay [1], in assay [2], in assay [3], in [5] and in [6] was “inactive” in each case. Besides, the activity change, positive = activation in assay [9] was -31.8%.
In the case of `CN(C)[C@@H]1C(=O)C(C(N)=O)=C(O)[C@@]2(O)C(=O)C3=C(O)c4c(O)cccc4C[C@H]3C[C@@H]12`, the Potency result in assay [1], in assay [2], in [3], in [5], in assay [8] and in assay [6] was “inactive” throughout. In addition, the Potency entry in [7] is “inactive”. Also, in [9], the activity change, positive = activation was -27.8% [at 42.5 µM].
On to `CN(C)[C@@H]1C(=O)C(C(N)=O)=C(O)[C@@]2(O)C(=O)C3=C(O)c4c(O)ccc(Cl)c4[C@@H](O)[C@H]3C[C@@H]12`, for which the Potency entry in [1], in [2], in [3], in assay [4], in assay [5] and in assay [8] was “inactive” in each case. Besides, the Potency entry in assay [6] and in assay [7] was “inactive” throughout. The activity change, positive = activation in [9] is -10.9% [at 42.5 µM].
On to `CC(C)(C)C(=O)OCOC(=O)[C@@H]1N2C(=O)[C@@H](NC(=O)[C@H](N)c3ccccc3)[C@H]2SC1(C)C`, for which the Potency result in [1], in assay [2], in assay [3], in [4], in assay [5] and in assay [8] was “inactive” throughout. The Potency entry in assay [6] and in [7] was “inactive” each time. In addition, the activity change, positive = activation in assay [9] was 0.778% [at 42.5 µM].
Consider `Cc1c(C)c2c(c(C)c1OC(=O)CCC(=O)O)CC[C@@](C)(CCC[C@H](C)CCC[C@H](C)CCCC(C)C)O2`, for which the Potency in assay [1] is 1.4 µM (active); in [7], 55.6 µM (active). In addition, the Potency result in [2], in assay [3], in assay [4] and in assay [6] was “inactive” each time. The activity change, positive = activation in [9] was -23.6%.
`Cn1cc(C(=O)[C@@H]2CCc3nc[nH]c3C2)c2ccccc21`: the Potency result in assay [1], in assay [2], in [3], in assay [4], in assay [6] and in assay [7] was “inactive” in each case. Moreover, the activity change, positive = activation in assay [9] was -13.3% [at 42.5 µM].
As to `Cc1cccc2c1cc1ccc3cccc4ccc2c1c34`, the Potency result in [1], in assay [2], in [3], in [4], in assay [5] and in assay [6] was “inactive” each time. Besides, in [7], the Potency entry was “inactive”. Also, the activity change, positive = activation in [9] was 35.4% (active).
On to `C[C@H](CCC(=O)O)[C@H]1CC[C@H]2[C@@H]3CC[C@@H]4C[C@H](O)CC[C@]4(C)[C@H]3CC[C@]12C`, for which the Potency in assay [1] is 43.5 µM (active) and 34.7 µM (active); in [2], 89.4 µM (active) and 56.6 µM (active); in assay [3] it was 100 µM (active) and 80 µM (active). The Potency entry in [4], in [5], in assay [8], in assay [6] and in assay [7] was “inactive” in each case. For the same compound, the activity change, positive = activation in [9] is -9.3% and -27.2%.
Take `CCCCCCC[N+](CC)(CC)CCCCc1ccc(Cl)cc1`: the Potency entry in assay [1], in [2], in [3] and in assay [6] was “inactive” throughout. The values for the Potency in assay [8] and in assay [7] were 1.9 µM (active) and 23.9 µM (active), respectively.
For the compound `CCCCN1CCCC[C@H]1C(=O)Nc1c(C)cccc1C`, the Potency entry in assay [1], in assay [2], in assay [3], in assay [5], in assay [8] and in [6] was “inactive” throughout. Moreover, the Potency result in assay [7] is “inactive”.
